From PubChem BioAssay (EPA / NIEHS)
Where “and” joins values, the source holds several entries; their conditions need not be identical. Identical values can stand only once. Results filed as inconclusive are left out. More than one record can exist for a structure, and the calls need not agree. Calls of active or inactive are those of the source. The calls were made as follows: active = hit-call score of the fitted dose curve at least 0.9, where 1 is the maximum; inconclusive = response in the unintended direction; inactive = score below 0.9.

target: human Peripheral-type Benzodiazepine Receptor (PBR), TSPO (gene 706) (UniProt P30536); experiment: NVS_MP_hPBR: NovaScreen (NVS) Membrane Protein Assay for human Peripheral-type Benzodiazepine Receptor (PBR) (AID 2283331)
Description: NVS_MP_hPBR is a biochemical, single-readout assay that uses extracted gene-proteins from Human colonic cell membranes in a tissue-based cell-free assay. Measurements were taken 1 hour after chemical dosing in a 48-well plate.NVS_MP_hPBR is one of one assay component(s) measured or calculated from the NVS_MP_hPBR assay. It is designed to make measurements of radioligand binding, a form of binding reporter, as detected with scintillation counting signals by Filter-based radiodetection technology.Data from the assay component NVS_MP_hPBR was analyzed into 1 assay endpoint. This assay endpoint, NVS_MP_hPBR, was analyzed in the positive analysis fitting direction relative to DMSO as the negative control and baseline of activity. Using a type of binding reporter, loss-of-signal activity can be used to understand changes in the binding as they relate to the gene TSPO. Furthermore, this assay endpoint can be referred to as a primary readout, because the performed assay has only produced 1 assay endpoint. To generalize the intended target to other relatable targets, this assay endpoint is annotated to the transporter intended target family, where the subfamily is cholesterol transporter.
Binding assays used specific radioligands (tritiated, iodinated) with non-radioactive competitive displacement ligands in agonist or antagonist protocols (as indicated) and various reference compounds and inhibitors to titrate specific binding to receptors and transporters. Most enzyme assays (CYPs, kinases, phosphatases, proteases, HDACs) used recombinant protein and specific substrates (fluorescence mostly, some colorimetric and radioactive) and inhibitors, followed by a biochemical separation of substrate and product. All assays for the biochemical HTS were initially run in duplicate at a single concentration (10 uM for CYP450 assays and 25 uM for all others). […] Each assay was run with positive and negative controls, and concurrent controls on every plate. The follow-up (secondary) screen tested active chemical-pairs in concentration series, as well as a few additional assays not tested in the primary screen, some selected negative inactives, and several cases re-run in the concentration series for confirmatory purposes.

Sequence of human Peripheral-type Benzodiazepine Receptor (PBR), TSPO (gene 706) (P30536 whole entry, looked up): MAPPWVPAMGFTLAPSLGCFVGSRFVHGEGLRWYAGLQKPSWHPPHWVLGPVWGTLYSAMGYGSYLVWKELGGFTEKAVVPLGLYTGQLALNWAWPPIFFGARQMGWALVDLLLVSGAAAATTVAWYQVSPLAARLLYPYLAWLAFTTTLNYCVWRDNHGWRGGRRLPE

Row | Compound | outcome | AC50
1 | CCCCOC(=O)CC(CC(=O)OCCCC)(OC(C)=O)C(=O)OCCCC | inactive | –
2 | Cc1c2ccccc2c(C)c2c1ccc1ccccc12 | – | 14.6 µM (active)
3 | CC/C(=C(/CC)c1ccc(O)cc1)c1ccc(O)cc1 | inactive | 202 nM (active) and 13.5 µM (active)
4 | CCCCOC(=O)c1ccc(O)cc1 | – | 19.6 µM (active) and 25 µM (active)
5 | OC12N=C(c3ccccc3)SC1Cc1cc(Cl)ccc12 (stereo unspecified) | inactive | –
6 | CC[C@@H]1C[C@H](N(Cc2cc(C(F)(F)F)cc(C(F)(F)F)c2)C(C)=O)c2cc(C(F)(F)F)ccc2N1C(=O)OC(C)C | inactive | –
7 | Cc1ccc2oc(CN(Cc3ccccc3)C(=O)Nc3c(F)cc(F)cc3F)c(-c3ccc(Cl)cc3)c2c1 | – | 2.6 µM (active)
8 | O=c1c(-c2ccc(O)cc2)coc2cc(O)cc(O)c12 | – | 8.19 µM (active)
9 | CC[C@H](NC(=O)c1cc(F)ccc1NS(=O)(=O)c1cccc2cccnc12)c1ccccc1 | – | 0.246 µM (active)
10 | Oc1ccc2ccccc2c1 | inactive | –
11 | NCc1cccc(C2CCN(C(=O)c3ccc(C#Cc4ccccc4F)o3)CC2)c1 | – | 2.7 µM (active)
12 | CCN(CC)C(=O)c1cc(S(=O)(=O)Cc2ccccc2)c(N2CCC(c3ccccc3)CC2)cc1N(CC)CCN(C)C | – | 3.31 µM (active)
13 | CCCCCCCCOC(=O)c1cc(O)c(O)c(O)c1 | – | 0.439 µM (active)
14 | O=C(O)Cn1c(=O)n(Cc2ccc(Br)cc2F)c(=O)c2ccc(Cl)cc21 | inactive | –
15 | Cc1oc2c(NC(=O)c3c(Cl)cccc3Cl)cccc2c1C(C)(C)O | – | 1.26 µM (active)
16 | NC(=O)c1nc(-c2cccc(-c3cc(F)ccc3OCC(F)(F)C(F)(F)F)c2)n[nH]1 | inactive | –
17 | COc1cc(C(=O)NC2CCN(C)CC2)ccc1Nc1ncc2c(n1)N(C1CCCC1)CC(F)(F)C(=O)N2C | inactive | –
18 | CCN(Cc1cccnc1)C(=O)c1cccc(Cl)c1[C@]1(C)C(=O)N(Cc2ccc(OC)cc2OC)c2ccc(Cl)cc21 | – | 1.07 µM (active)
19 | CC(C)(O)c1ccc(CNC(=O)c2cccnc2Oc2ccc3nonc3c2)cc1 | – | 2.34 µM (active)
20 | CN(C)c1ccc(C(=C2C=CC(=[N+](C)C)C=C2)c2ccc(N(C)C)cc2)cc1 | – | 1.4 µM (active)
